From PMC5540273 (PLoS ONE, 2017)

Legend:
Conditions in all cases: concentration: 1 μM, replicates: in singlicate; n = 1
[1] = test system: T1, YANK2
T1 construct: gene STK32B

[2] = test system: T2, YANK3
T2 construct: gene STK32C

[3] = test system: T3, YES
T3 construct: gene YES1

[4] = test system: T4, YSK1
T4 construct: gene STK25

[5] = test system: T5, YSK4
T5 construct: gene MAP3K19

[6] = test system: ZAK
[7] = test system: ZAP70
[8] = test system: T6, p38-alpha
T6 construct: gene MAPK14

[9] = test system: T7, p38-beta
T7 construct: gene MAPK11

[10] = test system: p38-delta
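Further: KINOMEscan kinase panel screen.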

Structure (SMILES) | %Inh [1] [%] | %Inh [2] [%] | %Inh [3] [%] | %Inh [4] [%] | %Inh [5] [%] | %Inh [6] [%] | %Inh [7] [%] | %Inh [8] [%] | %Inh [9] [%] | %Inh [10] [%]
Cc1ccc(-c2nc(Nc3ccncc3)c3ccccc3n2)s1 [GSK189015] | 12 | 28 | 5 | 0 | 0 | 0 | 0 | 0 | 0 | 49
COc1ccc2cc(-c3nc(-c4ccccc4C(C)C)[nH]c3-c3ccncc3)ccc2c1 [SB-660566] | 62 | 53 | 25 | 31 | 45 | 31 | 0 | 3 | 2 | 44
CCn1c(-c2c(N)noc2C)nc2cnccc21 [SB-737856] | 0 | 17 | 19 | 58 | 44 | 30 | 0 | 0 | 0 | 16
COc1ccc(CSc2nnc(-c3ccc4ncsc4c3)o2)cc1C(F)(F)F | 11 | 0 | 0 | 11 | 70 | 0 | 11 | 0 | 10 | 0
Cc1ccc(NC(=O)Nc2ccc(Cl)c(C(F)(F)F)c2)cc1-c1ccc(C(=O)Nc2ccncc2)cc1 [GSK1398470] | 0 | 10 | 7 | 0 | 72 | 59 | 0 | 95.9 | 96.2 | 0
O=C(Nc1n[nH]c2nc(-c3cccs3)c(Br)cc12)C1CCCC1 [SB-743341] | 15 | 65 | 0 | 0 | 0 | 19 | 0 | 13 | 24 | 24
O=C1NC(=O)C(c2ccc(Cl)cc2)=C1Nc1ccc(O)cc1 [SB-340867] | 0 | 0 | 0 | 8 | 10 | 22 | 0 | 0 | 0 | 0
CS(=O)(=O)CCNCc1nc(-c2ccc3ncnc(Nc4ccc(OCc5ccccc5)c(Cl)c4)c3c2)cs1.Cl [GW582764] | 0 | 40 | 7 | 0 | 30 | 5 | 0 | 0 | 0 | 37
Nc1cccc(-c2ccc3c(N)n[nH]c3c2)n1 [GSK2192730] | 0 | 0 | 0 | 26 | 83 | 10 | 3 | 8 | 0 | 22
COc1nccc(-c2c(-c3ccc(F)cc3)ncn2CCCN2CCOCC2)n1 [SB-282852] | 0 | 0 | 0 | 0 | 0 | 11 | 31 | 81 | 62 | 0
Cc1ccc(NC(=O)Nc2ccc(Cl)cc2)cc1-c1ccc(C(=O)Nc2ccncc2)cc1 [GSK1398472] | 4 | 0 | 17 | 15 | 56 | 64 | 7 | 72 | 34 | 42
NS(=O)(=O)c1cccc(N/C=C2\C(=O)Nc3ccc(S(=O)(=O)Cc4c(Cl)cccc4Cl)cc32)c1 [GSK398099] | 0 | 12 | 22 | 0 | 39 | 4 | 20 | 0 | 0 | 27
Cc1ccccc1Cn1ccn2c(=O)cc(N3CCOCC3)nc12 [GSK2269905] | 0 | 7 | 19 | 16 | 28 | 0 | 0 | 0 | 0 | 7
Cc1c(Cn2c3ccccc3n3c(=O)cc(N4CCOCC4)nc23)cccc1C(F)(F)F [GSK2306394] | 0 | 13 | 6 | 0 | 7 | 1 | 0 | 22 | 0 | 17
COC(=O)C(NC(=O)NC1CCN(c2ccnc(Nc3ccc(F)cc3)n2)C1)c1ccccc1 (stereo not drawn) [GSK1379712] | 0 | 0 | 0 | 14 | 32 | 0 | 4 | 12 | 0 | 37
COc1ccc(CSc2nnc(-c3ccc4nccn4c3)o2)cc1C(F)(F)F | 8 | 0 | 0 | 14 | 92.3 | 0 | 0 | 4 | 21 | 0
Fc1ccc(-c2nn3cccc(F)c3c2-c2ccncc2)cc1 [GW475620] | 46 | 12 | 5 | 0 | 14 | 25 | 3 | 97.6 | 16 | 21

Structure (SMILES) | %Inh [1] [%] | %Inh [2] [%] | %Inh [3] [%] | %Inh [4] [%] | %Inh [5] [%] | %Inh [6] [%] | %Inh [7] [%] | %Inh [8] [%] | %Inh [9] [%] | %Inh [10] [%]
COc1ccc(Nc2nccc(N3CCC(NC(=O)C(C)c4ccc(Cl)cc4)C3)n2)cc1 (stereo not drawn) [GSK1379735] | 7 | 15 | 13 | 0 | 0 | 5 | 2 | 0 | 24 | 29
O=C1NC(=O)C(c2ccc(Cl)cc2)=C1Nc1cccc(Cl)c1 [SB-317651] | 0 | 0 | 0 | 0 | 0 | 16 | 5 | 13 | 0 | 5
CS(=O)(=O)CCNCc1nc(-c2ccc3ncnc(Nc4ccc5c(cnn5Cc5ccccc5)c4)c3c2)cs1.Cl.Cl [GW569716] | 0 | 0 | 21 | 0 | 36 | 0 | 0 | 4 | 0 | 18
CC(C)c1ccc(O)cc1Nc1ccnc2ccc(C(F)(F)F)cc12 [GW482059] | 2 | 0 | 0 | 0 | 73 | 9 | 0 | 0 | 0 | 1
COc1cccc(CNC(=O)NC2CCN(c3ccnc(Nc4ccc(F)cc4)n3)C2)c1 (stereo not drawn) [GSK1379723] | 0 | 14 | 8 | 0 | 28 | 100 | 0 | 0 | 0 | 43
Cn1cncc1C(=O)NC1CCN(c2ccnc(Nc3ccc(F)cc3)n2)C1 (stereo not drawn) [GSK1379717] | 4 | 0 | 12 | 0 | 38 | 100 | 43 | 0 | 0 | 5
Cl.Cl.Cl.N#Cc1ccc(CCNc2nccc(-c3cccc(CN4CCNCC4)c3)n2)cc1 [GSK2137462] | 0 | 3 | 6 | 0 | 10 | 10 | 0 | 0 | 0 | 49
CNC(=O)c1ccc(C)c(-n2c(C)cc(OCc3ccc(F)cc3F)c(Br)c2=O)c1 | 0 | 0 | 0 | 0 | 0 | 0 | 0 | – | 94.5 | 0
FC(F)(F)c1ccccc1-c1cc(-c2c[nH]nc2-c2ccccn2)ccn1 [GW679396] | 18 | 13 | 0 | 0 | 0 | 0 | 0 | 95.4 | 18 | 17
Nc1ncnc2occ(-c3ccc4c(c3)CCN4C(=O)Cc3cc(F)ccc3F)c12 [GSK2645446] | 0 | 0 | 0 | 4 | 66 | 0 | 0 | 0 | 0 | 24
CCn1c(-c2ccccc2)nc2cnccc21 [SB-733416] | 0 | 32 | 4 | 0 | 0 | 7 | 0 | 0 | 0 | 56
Cc1cccc2c(-c3ccncn3)c(-c3ccc(F)cc3)nn12 [GW515532] | 41 | 18 | 0 | 8 | 16 | 9 | 20 | 91.6 | 1 | 15
Cc1nccc(-c2c(-c3ccc(F)cc3)ncn2CCCN2CCOCC2)n1.Cl [SB-282975] | 0 | 5 | 18 | 0 | 22 | 28 | 25 | 61 | 26 | 0
CCCCc1nn2ncccc2c1-c1ccnc(NC2CC2)n1 [GW684374] | 3 | 0 | 0 | 25 | 18 | 24 | 0 | 61 | 0 | 40
COc1cccc(NC(=O)Nc2ccc(C)c(-c3ccc(C(=O)Nc4ccncc4)cc3)c2)c1 [GSK1398474] | 0 | 10 | 12 | 4 | 24 | 50 | 0 | 6 | 0 | 28
COc1ccc(Nc2nccc(NCCNC(=O)Nc3cc(C)ccc3C)n2)cc1 [GSK1379899] | 0 | 0 | 0 | 0 | 4 | 3 | 0 | 0 | 0 | 21
Cc1cnc(N)c(/C=C/c2cncc(C(=O)NCCc3ccc(Cl)cc3Cl)c2)c1.Cl [GSK190937] | 0 | 26 | 20 | 4 | 27 | 16 | 0 | 29 | 0 | 25
